# Assay results: PubChem BioAssay (NCI)
# The panel holds about 79,000 compounds, 15% with a hit somewhere; the sample as a whole holds those more often. A number with no mark means an inactive call. Activity calls are given as the source filed them. No stated cut-off is given here; in the data, active means growth inhibition above about 70%; inactive means the rest.
# Experiments:
# [1] = NCI Yeast Anticancer Drug Screen. Data for the rad50 strain (AID 155);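 further: 0% = growth of vehicle-only cultures of the same strain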; conditions: S. cerevisiae rad50 strain growth inhibition, active compounds read high
# How it was run: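 A DNA repair-deficient yeast mutant serves as the test organism; compound-induced growth inhibition is calculated against vehicle-treated cells.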
# [2] = NCI Yeast Anticancer Drug Screen. Data for the mec2-1 strain (AID 157); conditions: S. cerevisiae mec2-1 strain, active compounds read high
# How it was run: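 Each compound was tested on mec2-1 yeast, a strain altered in DNA damage repair or cell cycle control. Growth inhibition is reported relative to vehicle.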
# [3] = NCI Yeast Anticancer Drug Screen. Data for the sgs1 mgt1 strain (AID 161);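 further: 0% = growth of cultures given vehicle only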; conditions: S. cerevisiae sgs1 mgt1 strain, active compounds read high
# How it was run: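 Inhibition of yeast growth, normalised to vehicle-treated controls, is reported for a strain bearing genetic alterations in DNA damage repair.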
# [4] = NCI Yeast Anticancer Drug Screen. Data for the cln2 rad14 strain (AID 165);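 further: 0% = growth equal to vehicle treated cultures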; conditions: S. cerevisiae cln2 rad14 strain, active compounds read high
# How it was run: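 Test compounds were added to cln2 rad14 yeast cultures; inhibition of growth was then determined by comparison with vehicle treatment.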
# [5] = NCI Yeast Anticancer Drug Screen. Data for the bub3 strain (AID 167); conditions: S. cerevisiae bub3 mutant strain, active compounds read high
# How it was run: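 Inhibition values come from growth of compound-treated mutant yeast normalised to vehicle-treated controls.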
# [6] = NCI Yeast Anticancer Drug Screen. Data for the mlh1 rad18 strain (AID 175); conditions: S. cerevisiae mlh1 rad18 strain growth inhibition, active compounds read high
# How it was run: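 Inhibition values reflect reduced growth of mutant yeast versus vehicle-treated controls following compound exposure; the mutations affect DNA damage repair.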
# [7] = at 5.0 µM (retest, dose inferred, filed as 0.5)
# [8] = at 50.0 µM (retest, dose inferred, filed as 5.0)
Structure (SMILES),"growth inhibition [1, 7] [%]","growth inhibition [1, 8]",growth inhibition ([1]; at 50.0 µM),"growth inhibition [2, 7] [%]","growth inhibition [2, 8]",growth inhibition ([2]; at 50.0 µM),"growth inhibition [3, 7] [%]","growth inhibition [3, 8]",growth inhibition ([3]; at 50.0 µM),"growth inhibition [4, 7] [%]","growth inhibition [4, 8]",growth inhibition ([4]; at 50.0 µM),"growth inhibition [5, 7] [%]","growth inhibition [5, 8]",growth inhibition ([5]; at 50.0 µM),"growth inhibition [6, 7] [%]","growth inhibition [6, 8]",growth inhibition ([6]; at 50.0 µM)
Oc1c(Cl)c2ccccc2c2ccccc12,-2,59%,98.6% (active),56,48%,99.2% (active),1,23%,99% (active),-1,24%,98.5% (active),37,76% (active),93.5% (active),8,44%,98.7% (active)
CCOC1Oc2ccccc2-c2nc(SC)ncc21 (stereo not given),23,20%,75.4% (active),14,20%,19.9%,18,21%,36.6%,26,18%,15.9%,28,55%,47.6%,17,19%,43.9%
Cc1ccc(N)c(Cc2c(O)ccc3ccccc23)c1,2,79% (active),98.2% (active),4,75% (active),98.7% (active),1,79% (active),98.8% (active),-7,64%,98.5% (active),0,66%,98.7% (active),1,82% (active),98.6% (active)
O=S(=O)(O)SCCNCCCCCC1CCCCC1,20,87% (active),15.3%,27,94% (active),22.5%,19,83% (active),65.5%,32,71% (active),18.6%,17,95% (active),52.2%,34,93% (active),30.6%
CN(C)CCSc1cc(-c2ccccc2)c2ccccc2n1,-7,90% (active),59.5%,6,87% (active),29.9%,-8,91% (active),39.9%,26,94% (active),21.9%,9,97% (active),53.7%,15,92% (active),78.2% (active)
